# In PubChem BioAssay AID488890 (Southern Research Specialized Biocontainment Screening …, 2010):
# Hit rate of the full screen: of about 320,000 compounds, about 1,300 (0.41%) were called active. Not shown: some 3% with an inconclusive outcome. How the calls were made is not given here. These entries were drawn from the full list. Results with a measured potency or affinity are listed apart.
# Test: growth inhibition of non-replicating M. tuberculosis (AID 488890);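 further: plate controls were DMSO cells for no effect and high antibiotic wells for full effect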
# Conditions: Mycobacterium tuberculosis non-replicating, at 25 µM, stronger effect = higher value
row,SMILES,inhibition
1,CCOc1ccc(-c2nnc(-c3ccc(OC)cc3)o2)cc1,53.7%
2,COc1ccc(-c2nnc(SCc3cc(C)cc(C)c3)o2)cc1,42.9%
3,COc1ccc(-c2ccc(-c3nnc(Cc4ccc(OC)c(OC)c4)o3)cc2)cc1,15.8%
4,COc1ccc(NCc2nnc(-c3ccccc3)o2)cc1,69.4%
5,COc1ccc(-c2nnc(SCC#N)o2)cc1,65.7%
6,CC(=O)CSc1nnc(Cc2ccc([N+](=O)[O-])cc2)o1,70.9%
7,Cc1nnc(SCc2ccc([N+](=O)[O-])cc2)o1,16.4%
8,CCCc1nnc(-c2cc(OC)c(OC)c(OC)c2)o1,7.1%
9,Cn1c(=O)c(=O)n(C)c2cc(S(=O)(=O)N3CCOCC3)ccc21,-6.34%
10,COC(=O)c1cc(S(=O)(=O)NCc2ccccc2Cl)c[nH]1,-3.81%
11,Cc1ccc2c(c1)N(S(=O)(=O)c1ccc(CN3C(=O)c4cccnc4C3=O)cc1)CCO2,15.3%
12,Cn1c(SCc2cccnc2)nc2cccnc21,-20.7%
13,CC/C(=N\N=C1\SC(C)C(=O)N1Cc1ccco1)c1ccccc1 (stereo unspecified),32%
14,COc1ccccc1CNC(=O)c1cnn2c(C(F)F)cc(C)nc12,24.9%
15,COc1ccccc1N1CCN(S(=O)(=O)CCNC(=O)C2CC2)CC1,-6.08%
16,COc1ccc(-c2cc(C(F)F)n3ncc(C(=O)Nc4cnn(Cc5ccccc5)c4)c3n2)cc1,-6.39%
17,Fc1ccc(-c2nnc(Cc3nnc(-c4ccc(F)cc4)o3)o2)cc1,-8.26%
18,O=[N+]([O-])c1ccc(Cc2nnc(-c3ccccc3Cl)o2)cc1,34.9%
19,Cc1cccc(NCc2ccccc2O)c1C,12.1%
20,O=[N+]([O-])c1ccc(Cc2nnc(-c3ccc(F)cc3)o2)cc1,72.1%
21,c1ccc(OCc2nnc(-c3ccccc3)o2)cc1,62.3%
22,c1ccc(CN2CCN(Cc3nnc(-c4ccccc4)o3)CC2)cc1,30.8%
23,Clc1ccccc1OCc1nnc(-c2ccccc2Br)o1,29.1%
24,COc1ccc(OC)c(NCc2nnc(-c3ccccc3)o2)c1,77%

row,SMILES,inhibition
1,O=C(Nc1nn(Cc2ccc(Cl)cc2)cc1Br)c1ccc(COc2ccccc2Cl)o1,44.8%
2,CCc1cc(CC)c(/C=N/NC(N)=O)c(CC)c1,6.49%
3,COc1ccc(-n2cnc3sc4c(c3c2=O)CCCC4)cc1,26%
4,CC(C)c1nnc(NC(=O)CN2C(=O)c3ccccc3C2=O)s1,-1.11%
5,Cc1ccc(-n2ncc(C(=O)N3CCN(C(=O)c4ccco4)CC3)c2C2CCN(C(=O)OC(C)(C)C)CC2)cc1C,-1.31%
6,O=C(C1CCC1)N1CCc2cc(S(=O)(=O)NCCCN3CCCCC3)ccc21,-2.13%
7,CCOC(=O)c1c(NC(=O)Nc2ccc(F)cc2)sc2c1CCN(C)C2,0.96%
8,C=CCn1c(O)c(C(CC)=NCCc2c[nH]c3ccccc23)c(=O)[nH]c1=O,18.7%
9,O=[N+]([O-])c1cccc(-c2nnc(C3CC3)o2)c1,8.89%
10,Clc1ccc(-c2nnc(C3CC3)o2)cc1,63%
11,COc1cc(NC(=O)c2ccc(Cl)cc2)c(Cl)cc1NC(=O)c1cccnc1,-8.85%
12,COc1cccc(O)c1CN1CCC(C(=O)Nc2ccc(Oc3cccnc3)cc2)CC1,19.3%
13,Cc1ccccc1CN1CCC(C(=O)Nc2ccc(Oc3cccnc3)cc2)CC1,30.1%
14,CC1Cc2ccccc2N1C(=O)CO/N=C/c1ccccc1OC(F)F (stereo unspecified),-12.1%
15,C=CCn1c(O)c(N=NC(=O)C(O)c2ccccc2)c2ccccc21 (stereo unspecified),15.4%
16,CC(OC(=O)c1snc(C(=O)NC2CCCCC2)c1N)C(=O)NC1CCCCC1 (stereo unspecified),-11.8%
17,CC(C)(C)NC(=O)CN(C(=O)c1snc(C(=O)NC2CCCCC2)c1N)c1ccc(F)cc1,-3.77%
18,CC(OC(=O)c1snc(C(=O)NC2CCCCC2)c1N)C(=O)NC(C)(C)C (stereo unspecified),48.2%
19,CCOC(=O)c1snc(C(=O)NC2CCCCC2)c1N,64.4%
20,C/C(=N\NC(=O)C(C)Nc1cccc(Cl)c1)c1ccc([N+](=O)[O-])cc1 (stereo unspecified),6.72%
21,Cc1ccc2oc(=O)c3cnn(CC(=O)NCCC(C)C)c3c2c1,-1%
22,COCCN1C(=O)N[C@@H](c2ccccc2)[C@@H](C(=O)OC)[C@H]1C,-23.2%
23,CC(C)NC(=O)C(c1ccc(F)cc1)N(C(=O)CCC(=O)Nc1ccccn1)C1CCCCC1 (stereo unspecified),-1.84%
24,O=C1Nc2ccccc2C1Cc1ccccc1 (stereo unspecified),24.6%

row,SMILES,inhibition
1,FC(F)(F)c1cc(CO[C@@H]2CCCN[C@@H]2c2ccccc2)cc(C(F)(F)F)c1,63.4%
2,CCOc1ccc(Br)cc1/C=N/NC(=O)c1ccncc1,73.7%
3,COc1ccc(C(=O)NCCc2c[nH]c3ccccc23)cc1,25.8%
4,CS(=O)(=O)c1ccc(Cl)c(NC(=O)COC(=O)CCc2c[nH]c3ccccc23)c1,74.8%
5,COc1ccc(CNC(=O)CCc2c[nH]c3ccccc23)cc1,-7.3%
6,O=C(COC(=O)Cc1c[nH]c2ccccc12)Nc1cccc2ccccc12,2.45%
7,Cc1ccc(NC(=O)COC(=O)Cc2c[nH]c3ccccc23)cc1C,35.7%
8,COc1ccc(NC(=O)COC(=O)CCCc2c[nH]c3ccccc23)cc1OC,16.1%
9,Cc1cccc(NC(=O)COC(=O)Cc2c[nH]c3ccccc23)c1C,6.74%
10,CS(=O)(=O)c1ccc(Cl)c(NC(=O)COC(=O)Cc2c[nH]c3ccccc23)c1,-10%
11,CCc1ccccc1N(C(=O)c1snc(C(N)=O)c1N)C(C(=O)NCC1CCCO1)c1ccc(C)o1 (stereo unspecified),37.2%
12,C[C@H]1COC(=O)[C@H](Cc2ccc(F)cc2)C/C=C\C[C@H](CC(=O)NCCO)C(=O)N1,6.21%
13,CCCCN(C(=O)C1CCC1)c1c(N)n(CCC)c(=O)[nH]c1=O,-13.3%
14,COc1cc(OC)c(C2=NOC(C(=O)NCc3cccnc3)C2)cc1Cl (stereo unspecified),2.26%
15,COc1ccc(NC(=O)c2coc3ccccc23)cc1OC,48.1%
16,C[C@H](OC(=O)N1CCN(C(c2ccccc2)c2ccccc2)CC1)[C@@H]1O[C@@]2(C)CCC[C@H]1O2,3.49%
17,COCCN1C(=O)c2ccccc2C(C(=O)N2CCN(c3ccccc3)CC2)C1c1ccc(F)cc1 (stereo unspecified),30%
18,COc1cccc(NC(=O)COC(=O)CCCc2c[nH]c3ccccc23)c1,58.5%
19,O=C(COC(=O)c1c[nH]c2ccccc12)Nc1ccc([N+](=O)[O-])cc1,-4.96%
20,Cc1ccnc(NC(=O)CCCc2c[nH]c3ccccc23)c1,11.4%
21,CC(=O)Nc1ccc(NC(=O)COC(=O)CCCc2c[nH]c3ccccc23)cc1,13.7%
22,Cc1ccc(NC(=O)CCc2c[nH]c3ccccc23)nc1,65.6%
23,NS(=O)(=O)c1cccc(NC(=O)COC(=O)CCCc2c[nH]c3ccccc23)c1,7.86%
